Molecules are shown by their SMILES. Where “and” joins values, the source holds several entries; their conditions need not be identical. Equal values may be shown once. Records with an inconclusive call do not appear. Calls of active or inactive are those of the source. Unless noted, the call rests on the fitted dose curve; in most records, active means well fitted curve in the direction sought with a large enough effect in the repeat runs; inconclusive means weak or mixed curves; inactive means no such curve, though single readings can be large; an effect the other way counts as inactive or inconclusive.

Our source for the Potency and outcome values is PubChem BioAssay (Tox21).

The nature of assay [1]: qHTS assay for small molecules that induce genotoxicity in human embryonic kidney cells expressing luciferase-tagged ATAD5 (AID 651632). Further: nearly all actives have a fitted effect of over 15% in size. The procedure, abridged:
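HEK293T cells carrying a luciferase reporter tagged to ATAD5 were exposed to compound or DMSO vehicle for 16 hr at 37C, 5% CO2. Amplite was added, and after 30 min at room temperature luciferase activity was read as a marker of ATAD5 induction.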
Background: In qHTS, concentration-response curves come from the screen itself.

A short description of assay [2]: qHTS assay for small molecule agonists of the p53 signaling pathway - cell viability (AID 651633; calls by dose curve; further: nearly all actives have a fitted effect of over 30% in size; further: potency means the concentration at half of the fitted maximal effect). The procedure, abridged: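 p53RE-bla cells, seeded at 4,000 per well and rested 5 h at 37 C/5% CO2, received compounds in DMSO for 16 h at 37 C. CellTiter-Glo was then added, and luminescence was read after 30 min at room temperature to gauge cytotoxicity.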
Assay [3] is described as follows: qHTS assay for small molecules that induce genotoxicity in human embryonic kidney cells expressing luciferase-tagged ATAD5 - cell viability (AID 651634; calls by dose curve; further: nearly all actives have a fitted effect of over 25% in size; further: potency means the concentration at half of the fitted maximal effect). A digest of the protocol:
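HEK293T cells expressing luciferase-tagged ATAD5 were exposed to compound or DMSO for 15.5 hr at 37C, 5% CO2. Viability was then read as live-cell protease activity by CellTiter-Fluor fluorescence after 30 min at 37C.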

Assay [4] is described as follows: qHTS assay for small molecule disruptors of the mitochondrial membrane potential - cell viability (AID 720634; calls by dose curve; further: nearly all actives have a fitted effect of over 20% in size; further: potency means the concentration at half of the fitted maximal effect). The procedure, abridged: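 HepG2 cells seeded overnight at 37 C, then exposed to compound or DMSO for 1 hr at 37 C, 5% CO2. m-MPI dye added, then CellTiter-Glo for 30 min at room temperature; viability read as ATP luminescence.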
Assay [5] is described as follows: qHTS assay for small molecule disruptors of the mitochondrial membrane potential (AID 720635). Further: potency means the concentration at half of the fitted maximal effect. The procedure, abridged: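 HepG2 cells (2,000/well) attached overnight at 37C, then took compound for 1 hr at 37C, 5% CO2. Mito-MPS dye was added for 30 min; fluorescence was read at 490/535 nm (monomers) and 540/590 nm (aggregates).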
Assay [6] in a line: qHTS assay to test for compound auto fluorescence at 590 nm (red) in HepG2 cells (AID 720674). A digest of the protocol:
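Rose Bengal sodium served as the red fluorophore standard. HepG2 monolayers (overnight attachment, MEM with 10% FBS) were exposed to test compounds for 1 hr at 37 C and read at Ex 540/Em 590 nm.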

Assay [7] can be described thus: qHTS assay to test for compound auto fluorescence at 535 nm (green) in HepG2 cells (AID 720675). Further: potency means the concentration at half of the fitted maximal effect.
Assay [8] is described as follows: qHTS assay to test for compound auto fluorescence at 460 nm (blue) in HEK293 cells (AID 720678). The procedure, abridged:
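Intrinsic compound fluorescence is recorded in live HEK293 cultures after overnight incubation at 37C, 5% CO2, using excitation 405 nm and emission 460 nm. Values are referenced to triamterene.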

A short description of assay [9]: qHTS assay to test for compound auto fluorescence at 590 nm (red) in HEK293 cells (AID 720679). A digest of the protocol:
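Red autofluorescence, HEK293 cells: 2,000 cells/well; attach 4-5 hr 37C; add 23 nL cpd or DMSO; incubate o/n 37C 5% CO2; read Ex540/Em590; Rose Bengal sodium reference.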

The nature of assay [10]: qHTS assay to test for compound auto fluorescence at 535 nm (green) in HEK293 cells (AID 720680).
Assay [11] can be described thus: qHTS assay to test for compound auto fluorescence at 460 nm (blue) in HEK293 cell free culture (AID 720681). The procedure, abridged:
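Test compounds were pinned into cell-free culture medium (DMEM with 10% FBS) and fluorescence was read directly at Ex/Em 405/460 nm. Signals were expressed as fluorescence equivalents of triamterene, with DMSO vehicle as control.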

The nature of assay [12]: qHTS assay to test for compound auto fluorescence at 535 nm (green) in HEK293 cell free culture (AID 720682). A digest of the protocol: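 Cell-free medium (DMEM, 10% FBS) receives compound or DMSO by pintool. Plate read directly at Ex 485/Em 535 nm. Signal converted to fluorescein equivalency.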
The nature of assay [13]: qHTS assay to test for compound auto fluorescence at 590 nm (red) in HEK293 cell free culture (AID 720683). The procedure, abridged: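 Tox21 10K library compounds were pinned into cell-free DMEM with 10% FBS and fluorescence was read at excitation 540 nm. Activity is expressed as Rose Bengal sodium equivalency.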
A short description of assay [14]: qHTS assay to test for compound auto fluorescence at 590 nm (red) in HepG2 cell free culture (AID 720684). The procedure, abridged: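 Red fluorescence (540 nm excitation, 590 nm emission) was measured after compound transfer into cell-free MEM supplemented with 10% FBS. Values are equivalencies against Rose Bengal sodium.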
Assay [15] is described as follows: qHTS assay to test for compound auto fluorescence at 460 nm (blue) in HepG2 cell free culture (AID 720685). The procedure, abridged: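 Compound (23 nL) or DMSO pinned into cell-free MEM with 10% FBS; blue fluorescence read at 405/460 nm excitation/emission, expressed as auto-fluorescence equivalency to triamterene.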
Assay [16] in a line: qHTS assay to test for compound auto fluorescence at 535 nm (green) in HepG2 cell free culture (AID 720686). Further: potency means the concentration at half of the fitted maximal effect.
The nature of assay [17]: qHTS assay to test for compound auto fluorescence at 460 nm (blue) in HepG2 cells (AID 720687). A digest of the protocol: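 Cells (2,000/well in MEM with 10% FBS) attached overnight at 37 C, then were exposed to compound or DMSO for 1 hr at 37 C, 5% CO2. Fluorescence read at Ex/Em 405/460 nm, expressed as triamterene-equivalent signal.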
The target of assay [18] is Glucocorticoid receptor (Homo sapiens) (UniProt P04150). The experiment in a line: qHTS assay to identify small molecule agonists of the glucocorticoid receptor (GR) signaling pathway (AID 720691; active means well fitted activation curve with a large enough effect in the signal ratio in the repeat runs, not every such curve was filed as active; the % refers to the signal ratio). As to conditions: GR-bla HeLa, beta-lactamase reporter ratio, 18 h; activation: at 62.4 µM (top of the series). The procedure, abridged:
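GR-bla HeLa cells (beta-lactamase reporter under glucocorticoid response element) were plated 4 h at 37 C/5% CO2, given compounds in DMSO, and incubated 18 h at 37 C. LiveBLAzer B/G FRET substrate was added for 2 h at room temperature, then fluorescence intensity read.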

The nature of assay [19]: qHTS assay for small molecule agonists of the p53 signaling pathway (AID 651631; calls by dose curve; further: potency means the concentration at half of the fitted maximal effect; nearly all actives have a fitted effect of over 15% in size). A digest of the protocol:
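p53RE-bla HCT-116 cells; compounds 16 h, 37 °C; LiveBLAzer B/G FRET substrate 2 h RT; fluorescence intensity read-out, qHTS format.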

Assay [20] has as its target Glucocorticoid receptor (Homo sapiens) (UniProt P04150). Briefly: qHTS assay to identify small molecule antagonists of the glucocorticoid receptor (GR) signaling pathway (AID 720692; active means well fitted inhibition curve with a large enough effect in the signal ratio in the repeat runs, not every such curve was filed as active; the % refers to the signal ratio; further: potency means the concentration at half of the fitted maximal effect). A digest of the protocol:
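GR-bla HeLa cells (beta-lactamase reporter under glucocorticoid response element) were pre-plated 4 h at 37 C, treated with compounds plus 5 nM dexamethasone (final) for 18 h, then read by LiveBLAzer B/G FRET fluorescence after 2 h.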
Tags describe the fitted curve by direction and shape or compound fluorescence and quenching.

Glucocorticoid receptor (Homo sapiens), sequence (P04150 whole entry, looked up): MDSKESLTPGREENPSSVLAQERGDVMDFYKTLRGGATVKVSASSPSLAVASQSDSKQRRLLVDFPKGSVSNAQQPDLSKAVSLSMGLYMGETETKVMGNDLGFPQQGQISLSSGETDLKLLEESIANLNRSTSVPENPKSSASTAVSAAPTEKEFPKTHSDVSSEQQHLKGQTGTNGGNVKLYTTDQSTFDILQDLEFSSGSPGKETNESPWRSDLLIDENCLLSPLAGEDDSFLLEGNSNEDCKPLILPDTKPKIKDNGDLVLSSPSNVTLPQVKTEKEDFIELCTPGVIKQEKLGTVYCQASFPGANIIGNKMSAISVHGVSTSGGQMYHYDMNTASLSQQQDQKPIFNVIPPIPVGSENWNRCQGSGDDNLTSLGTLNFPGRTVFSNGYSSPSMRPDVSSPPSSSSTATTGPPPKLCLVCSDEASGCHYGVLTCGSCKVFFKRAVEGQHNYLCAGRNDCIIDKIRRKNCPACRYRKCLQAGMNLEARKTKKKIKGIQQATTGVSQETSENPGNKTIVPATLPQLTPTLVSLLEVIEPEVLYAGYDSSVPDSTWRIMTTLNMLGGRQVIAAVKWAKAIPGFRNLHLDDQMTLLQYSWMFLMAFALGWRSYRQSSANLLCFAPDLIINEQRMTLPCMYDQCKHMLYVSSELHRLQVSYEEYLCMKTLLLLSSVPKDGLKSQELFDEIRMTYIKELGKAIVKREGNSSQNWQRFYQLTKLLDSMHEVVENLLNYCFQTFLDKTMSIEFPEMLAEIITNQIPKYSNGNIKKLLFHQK

In the case of `O=C1c2c(O)ccc(Nc3ccc(CCO)cc3)c2C(=O)c2c([N+](=O)[O-])ccc(O)c21`, the Potency entry in assay [1], in assay [2], in assay [4], in [6], in [7] and in assay [8] was “inactive” in each case. For the same compound, the Potency entry in assay [9], in assay [11], in assay [13], in assay [14], in [15] and in assay [16] was “inactive” each time. Further, the Potency entry in assay [17] and in [18] was “inactive” each time. In addition, the Potency was 48.6 µM (active) in assay [3] and 1.93 µM (active) in assay [5]. For the same compound, the result in assay [10] and in assay [12] was inactive.
Consider `Cc1cc(O)c(C(C)(C)C)cc1Sc1cc(C(C)(C)C)c(O)cc1C`, for which the Potency entry in assay [1], in assay [6], in assay [8], in assay [9], in assay [11] and in [13] was “inactive” in each case. In addition, the Potency result in assay [14], in assay [15], in assay [16] and in [17] was “inactive” each time. Also, the Potency is 13.7 µM (active) in assay [2], 54.4 µM (active) in assay [3], 61 µM (active) in assay [4] and 0.768 µM (active) in [5]. The outcome in assay [10] and in assay [12] was inactive.
As to `COc1ccc(C(=O)/C(Br)=C\C(=O)O)cc1`, the Potency in assay [19] is 10.6 µM (active) and 21.7 µM (active). The Potency entry in assay [2], in assay [4], in assay [5], in assay [6], in [7] and in [8] was “inactive” in each case. The Potency entry in [9], in assay [11], in [13], in assay [14], in assay [15] and in assay [16] was “inactive” in each case. Besides, the Potency result in [17], in [18] and in assay [20] was “inactive” each time. For the same compound, the compound was called inactive in [10] and in [12].
As to `CC1=NC(C)OC1C` (stereo not given), the Potency entry in assay [1], in assay [2], in [3], in assay [4], in [5] and in [6] was “inactive” in each case. Also, the Potency result in [7], in assay [8], in assay [9], in assay [11], in [13] and in [14] was “inactive” each time. Moreover, the Potency result in [15], in assay [16], in [17] and in assay [18] was “inactive” throughout. The outcome in assay [10] and in [12] was inactive. Further, the Potency in [20] is 34.7 µM (active).
In the case of `CCCCCCCC/C=C\CCCCCCCCOCCO`, the Potency entry in [1], in assay [6], in assay [7], in assay [8], in [9] and in assay [13] was “inactive” throughout. Also, the Potency entry in assay [14], in assay [16] and in assay [17] was “inactive” throughout. Also, the Potency was 31.6 µM (active) in assay [2], 39.8 µM (active) in [3], 79.4 µM (active) in assay [4] and 1.78 µM (active) in assay [5]. The compound was classed as inactive in assay [10].
For the compound `CCCC(=O)OC[C@@H](OC(=O)CCC)[C@@H](OC(=O)CCC)[C@H](Cn1c2nc(=O)[nH]c(=O)c-2nc2cc(C)c(C)cc21)OC(=O)CCC`, the Potency entry in assay [1], in assay [2], in assay [3], in assay [4], in assay [6] and in assay [8] was “inactive” each time. The Potency result in assay [9], in assay [11], in assay [13], in assay [14], in assay [15] and in assay [17] was “inactive” in each case. Besides, the Potency in assay [5] is 6.99 µM (active); in assay [7] it was 8.91 µM (active); in assay [16] it was 8.91 µM [fluorescent] (active).
